Test results reported in the supplement of paper PMC11732987, “Enantioselective OTUD7B fragment discovery through chemoproteomics screening and high-throughput optimisation” (Communications Chemistry, 2025).

How the values were obtained:
Assay in all cases: log2 ratio of Biotin-Ahx-Ub-VS probe labelling (fragment/DMSO); higher = less target engagement (more negative = stronger competition), active = hit call of the paper (q ≤ 0.05, log2 ratio ≤ -1)
Conditions in all cases: compound concentration: 200 uM; treatment time: 3 h
USP34 = USP34 (UniProt Q70CQ2)
How it was run: (§1)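 HEK293T lysate, 495 µg per sample in Tris/CHAPS/IGEPAL buffer with protease inhibitors, was treated in triplicate with fragment at 200 µM or vehicle for 3 h and then with Biotin-Ahx-Ub-VS at 0.5 µM final for 1 h. Labelled DUBs were NeutrAvidin-enriched, digested with LysC and trypsin, and run by diaPASEF LC-MS/MS. Spectronaut label-free quantities were global-median-normalised, and values are average log2 fragment/vehicle ratios by unpaired t-test on proteins with ≥2 unique peptides.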

USP36 = molecular target: T1, USP36 (UniProt Q9P275)
T1 sequence (whole entry): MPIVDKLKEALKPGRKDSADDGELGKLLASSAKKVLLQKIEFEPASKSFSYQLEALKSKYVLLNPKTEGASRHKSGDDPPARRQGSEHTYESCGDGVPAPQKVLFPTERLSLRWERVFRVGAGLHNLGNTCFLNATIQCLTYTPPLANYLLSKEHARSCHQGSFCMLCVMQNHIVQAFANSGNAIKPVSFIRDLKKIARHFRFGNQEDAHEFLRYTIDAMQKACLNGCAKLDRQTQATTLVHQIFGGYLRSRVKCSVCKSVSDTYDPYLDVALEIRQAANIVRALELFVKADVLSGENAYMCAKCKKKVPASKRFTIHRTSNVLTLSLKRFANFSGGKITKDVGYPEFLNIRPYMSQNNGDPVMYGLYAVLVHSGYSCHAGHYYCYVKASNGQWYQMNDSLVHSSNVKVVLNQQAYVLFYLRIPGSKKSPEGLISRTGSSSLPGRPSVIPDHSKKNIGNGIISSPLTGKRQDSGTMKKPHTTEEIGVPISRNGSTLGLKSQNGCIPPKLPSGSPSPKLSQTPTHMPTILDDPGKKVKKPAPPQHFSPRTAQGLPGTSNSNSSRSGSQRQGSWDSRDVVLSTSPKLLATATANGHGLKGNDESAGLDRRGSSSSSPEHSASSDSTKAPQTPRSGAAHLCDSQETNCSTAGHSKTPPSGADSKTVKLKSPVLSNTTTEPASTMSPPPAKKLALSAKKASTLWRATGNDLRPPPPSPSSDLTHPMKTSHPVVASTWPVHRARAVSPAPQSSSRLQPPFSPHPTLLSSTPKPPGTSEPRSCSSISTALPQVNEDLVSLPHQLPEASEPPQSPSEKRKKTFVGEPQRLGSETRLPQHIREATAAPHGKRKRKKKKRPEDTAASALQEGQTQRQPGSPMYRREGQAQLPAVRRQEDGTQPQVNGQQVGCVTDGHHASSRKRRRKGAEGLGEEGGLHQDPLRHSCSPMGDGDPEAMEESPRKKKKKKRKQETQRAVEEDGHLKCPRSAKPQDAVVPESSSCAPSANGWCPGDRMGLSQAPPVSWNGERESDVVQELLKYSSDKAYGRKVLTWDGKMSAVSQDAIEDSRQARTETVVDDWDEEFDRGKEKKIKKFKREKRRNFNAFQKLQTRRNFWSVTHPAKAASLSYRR
How it was run: as §1

USP38 = molecular target: T2, USP38 (UniProt Q8NB14)
T2 sequence (whole entry): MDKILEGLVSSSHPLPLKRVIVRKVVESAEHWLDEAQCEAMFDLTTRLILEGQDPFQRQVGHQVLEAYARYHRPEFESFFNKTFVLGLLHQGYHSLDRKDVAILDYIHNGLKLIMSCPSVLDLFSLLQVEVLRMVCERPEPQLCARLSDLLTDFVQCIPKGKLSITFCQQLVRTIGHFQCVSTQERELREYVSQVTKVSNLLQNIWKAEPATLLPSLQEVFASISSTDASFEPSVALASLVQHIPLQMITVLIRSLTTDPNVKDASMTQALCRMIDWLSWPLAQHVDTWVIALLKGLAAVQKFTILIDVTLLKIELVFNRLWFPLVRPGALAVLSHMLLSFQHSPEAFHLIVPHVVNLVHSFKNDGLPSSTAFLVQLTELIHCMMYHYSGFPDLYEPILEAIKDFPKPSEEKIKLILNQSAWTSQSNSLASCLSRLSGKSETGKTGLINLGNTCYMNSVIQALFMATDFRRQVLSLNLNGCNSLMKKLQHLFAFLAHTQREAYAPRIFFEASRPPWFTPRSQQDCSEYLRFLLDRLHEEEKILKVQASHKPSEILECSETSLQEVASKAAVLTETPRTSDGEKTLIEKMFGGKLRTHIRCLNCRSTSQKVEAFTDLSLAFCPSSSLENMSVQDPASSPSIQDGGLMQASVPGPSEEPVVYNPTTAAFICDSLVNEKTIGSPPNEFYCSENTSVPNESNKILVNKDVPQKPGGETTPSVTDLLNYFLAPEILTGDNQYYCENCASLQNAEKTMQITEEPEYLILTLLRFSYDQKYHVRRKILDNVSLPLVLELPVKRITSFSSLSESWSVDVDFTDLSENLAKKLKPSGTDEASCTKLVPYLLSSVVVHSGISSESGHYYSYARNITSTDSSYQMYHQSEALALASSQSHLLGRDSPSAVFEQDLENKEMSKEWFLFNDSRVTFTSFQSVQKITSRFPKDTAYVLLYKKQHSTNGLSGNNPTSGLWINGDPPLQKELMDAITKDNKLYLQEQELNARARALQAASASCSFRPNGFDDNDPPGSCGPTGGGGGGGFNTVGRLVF
How it was run: as §1

USP39 = molecular target: T3, USP39 (UniProt Q53GS9)
T3 sequence (whole entry): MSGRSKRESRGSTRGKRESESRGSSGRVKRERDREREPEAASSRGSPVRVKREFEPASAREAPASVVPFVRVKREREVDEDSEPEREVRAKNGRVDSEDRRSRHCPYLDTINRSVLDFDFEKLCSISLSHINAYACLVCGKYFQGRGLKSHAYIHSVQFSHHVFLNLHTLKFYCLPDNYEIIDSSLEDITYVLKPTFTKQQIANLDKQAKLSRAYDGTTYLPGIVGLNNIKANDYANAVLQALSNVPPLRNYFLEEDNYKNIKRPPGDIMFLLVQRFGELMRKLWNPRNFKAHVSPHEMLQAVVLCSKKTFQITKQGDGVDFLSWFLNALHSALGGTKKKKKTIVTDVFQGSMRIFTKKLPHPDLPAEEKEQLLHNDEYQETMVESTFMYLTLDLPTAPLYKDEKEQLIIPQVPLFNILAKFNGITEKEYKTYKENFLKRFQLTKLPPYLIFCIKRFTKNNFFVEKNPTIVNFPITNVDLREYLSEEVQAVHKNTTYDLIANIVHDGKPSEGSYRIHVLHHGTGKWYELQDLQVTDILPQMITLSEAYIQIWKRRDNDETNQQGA
How it was run: as §1

USP4 = molecular target: T4, USP4 (UniProt Q13107)
T4 sequence (whole entry): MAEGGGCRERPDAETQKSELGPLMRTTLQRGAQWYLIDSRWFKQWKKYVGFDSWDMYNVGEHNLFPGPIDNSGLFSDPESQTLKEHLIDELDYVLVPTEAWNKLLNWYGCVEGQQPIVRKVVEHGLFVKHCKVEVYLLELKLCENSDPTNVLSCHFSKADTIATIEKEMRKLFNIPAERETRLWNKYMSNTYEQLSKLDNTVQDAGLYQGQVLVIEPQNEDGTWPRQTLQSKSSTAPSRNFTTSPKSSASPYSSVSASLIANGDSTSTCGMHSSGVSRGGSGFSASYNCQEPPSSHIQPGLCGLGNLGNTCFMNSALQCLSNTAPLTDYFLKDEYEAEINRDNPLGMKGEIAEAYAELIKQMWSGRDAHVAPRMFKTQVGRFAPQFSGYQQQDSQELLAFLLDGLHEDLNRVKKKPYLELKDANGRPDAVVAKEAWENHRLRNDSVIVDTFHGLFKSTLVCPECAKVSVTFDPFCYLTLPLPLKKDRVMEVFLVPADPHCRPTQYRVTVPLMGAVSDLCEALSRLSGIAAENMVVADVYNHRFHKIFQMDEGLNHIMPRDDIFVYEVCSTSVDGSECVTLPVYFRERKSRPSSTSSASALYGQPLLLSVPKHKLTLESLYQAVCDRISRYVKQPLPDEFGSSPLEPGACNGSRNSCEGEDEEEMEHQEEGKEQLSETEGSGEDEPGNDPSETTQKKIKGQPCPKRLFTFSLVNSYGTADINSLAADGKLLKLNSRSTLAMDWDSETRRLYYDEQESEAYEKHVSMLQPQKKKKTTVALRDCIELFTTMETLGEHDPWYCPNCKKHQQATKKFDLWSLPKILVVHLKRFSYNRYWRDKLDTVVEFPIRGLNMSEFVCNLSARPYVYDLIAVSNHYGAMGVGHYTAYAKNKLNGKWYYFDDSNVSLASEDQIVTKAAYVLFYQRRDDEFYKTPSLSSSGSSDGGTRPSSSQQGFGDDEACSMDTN
How it was run: as §1

Measured: log2 ratio of Biotin-Ahx-Ub-VS probe labelling

Chain of USP34 (Q70CQ2 whole entry, the tested form may be a part): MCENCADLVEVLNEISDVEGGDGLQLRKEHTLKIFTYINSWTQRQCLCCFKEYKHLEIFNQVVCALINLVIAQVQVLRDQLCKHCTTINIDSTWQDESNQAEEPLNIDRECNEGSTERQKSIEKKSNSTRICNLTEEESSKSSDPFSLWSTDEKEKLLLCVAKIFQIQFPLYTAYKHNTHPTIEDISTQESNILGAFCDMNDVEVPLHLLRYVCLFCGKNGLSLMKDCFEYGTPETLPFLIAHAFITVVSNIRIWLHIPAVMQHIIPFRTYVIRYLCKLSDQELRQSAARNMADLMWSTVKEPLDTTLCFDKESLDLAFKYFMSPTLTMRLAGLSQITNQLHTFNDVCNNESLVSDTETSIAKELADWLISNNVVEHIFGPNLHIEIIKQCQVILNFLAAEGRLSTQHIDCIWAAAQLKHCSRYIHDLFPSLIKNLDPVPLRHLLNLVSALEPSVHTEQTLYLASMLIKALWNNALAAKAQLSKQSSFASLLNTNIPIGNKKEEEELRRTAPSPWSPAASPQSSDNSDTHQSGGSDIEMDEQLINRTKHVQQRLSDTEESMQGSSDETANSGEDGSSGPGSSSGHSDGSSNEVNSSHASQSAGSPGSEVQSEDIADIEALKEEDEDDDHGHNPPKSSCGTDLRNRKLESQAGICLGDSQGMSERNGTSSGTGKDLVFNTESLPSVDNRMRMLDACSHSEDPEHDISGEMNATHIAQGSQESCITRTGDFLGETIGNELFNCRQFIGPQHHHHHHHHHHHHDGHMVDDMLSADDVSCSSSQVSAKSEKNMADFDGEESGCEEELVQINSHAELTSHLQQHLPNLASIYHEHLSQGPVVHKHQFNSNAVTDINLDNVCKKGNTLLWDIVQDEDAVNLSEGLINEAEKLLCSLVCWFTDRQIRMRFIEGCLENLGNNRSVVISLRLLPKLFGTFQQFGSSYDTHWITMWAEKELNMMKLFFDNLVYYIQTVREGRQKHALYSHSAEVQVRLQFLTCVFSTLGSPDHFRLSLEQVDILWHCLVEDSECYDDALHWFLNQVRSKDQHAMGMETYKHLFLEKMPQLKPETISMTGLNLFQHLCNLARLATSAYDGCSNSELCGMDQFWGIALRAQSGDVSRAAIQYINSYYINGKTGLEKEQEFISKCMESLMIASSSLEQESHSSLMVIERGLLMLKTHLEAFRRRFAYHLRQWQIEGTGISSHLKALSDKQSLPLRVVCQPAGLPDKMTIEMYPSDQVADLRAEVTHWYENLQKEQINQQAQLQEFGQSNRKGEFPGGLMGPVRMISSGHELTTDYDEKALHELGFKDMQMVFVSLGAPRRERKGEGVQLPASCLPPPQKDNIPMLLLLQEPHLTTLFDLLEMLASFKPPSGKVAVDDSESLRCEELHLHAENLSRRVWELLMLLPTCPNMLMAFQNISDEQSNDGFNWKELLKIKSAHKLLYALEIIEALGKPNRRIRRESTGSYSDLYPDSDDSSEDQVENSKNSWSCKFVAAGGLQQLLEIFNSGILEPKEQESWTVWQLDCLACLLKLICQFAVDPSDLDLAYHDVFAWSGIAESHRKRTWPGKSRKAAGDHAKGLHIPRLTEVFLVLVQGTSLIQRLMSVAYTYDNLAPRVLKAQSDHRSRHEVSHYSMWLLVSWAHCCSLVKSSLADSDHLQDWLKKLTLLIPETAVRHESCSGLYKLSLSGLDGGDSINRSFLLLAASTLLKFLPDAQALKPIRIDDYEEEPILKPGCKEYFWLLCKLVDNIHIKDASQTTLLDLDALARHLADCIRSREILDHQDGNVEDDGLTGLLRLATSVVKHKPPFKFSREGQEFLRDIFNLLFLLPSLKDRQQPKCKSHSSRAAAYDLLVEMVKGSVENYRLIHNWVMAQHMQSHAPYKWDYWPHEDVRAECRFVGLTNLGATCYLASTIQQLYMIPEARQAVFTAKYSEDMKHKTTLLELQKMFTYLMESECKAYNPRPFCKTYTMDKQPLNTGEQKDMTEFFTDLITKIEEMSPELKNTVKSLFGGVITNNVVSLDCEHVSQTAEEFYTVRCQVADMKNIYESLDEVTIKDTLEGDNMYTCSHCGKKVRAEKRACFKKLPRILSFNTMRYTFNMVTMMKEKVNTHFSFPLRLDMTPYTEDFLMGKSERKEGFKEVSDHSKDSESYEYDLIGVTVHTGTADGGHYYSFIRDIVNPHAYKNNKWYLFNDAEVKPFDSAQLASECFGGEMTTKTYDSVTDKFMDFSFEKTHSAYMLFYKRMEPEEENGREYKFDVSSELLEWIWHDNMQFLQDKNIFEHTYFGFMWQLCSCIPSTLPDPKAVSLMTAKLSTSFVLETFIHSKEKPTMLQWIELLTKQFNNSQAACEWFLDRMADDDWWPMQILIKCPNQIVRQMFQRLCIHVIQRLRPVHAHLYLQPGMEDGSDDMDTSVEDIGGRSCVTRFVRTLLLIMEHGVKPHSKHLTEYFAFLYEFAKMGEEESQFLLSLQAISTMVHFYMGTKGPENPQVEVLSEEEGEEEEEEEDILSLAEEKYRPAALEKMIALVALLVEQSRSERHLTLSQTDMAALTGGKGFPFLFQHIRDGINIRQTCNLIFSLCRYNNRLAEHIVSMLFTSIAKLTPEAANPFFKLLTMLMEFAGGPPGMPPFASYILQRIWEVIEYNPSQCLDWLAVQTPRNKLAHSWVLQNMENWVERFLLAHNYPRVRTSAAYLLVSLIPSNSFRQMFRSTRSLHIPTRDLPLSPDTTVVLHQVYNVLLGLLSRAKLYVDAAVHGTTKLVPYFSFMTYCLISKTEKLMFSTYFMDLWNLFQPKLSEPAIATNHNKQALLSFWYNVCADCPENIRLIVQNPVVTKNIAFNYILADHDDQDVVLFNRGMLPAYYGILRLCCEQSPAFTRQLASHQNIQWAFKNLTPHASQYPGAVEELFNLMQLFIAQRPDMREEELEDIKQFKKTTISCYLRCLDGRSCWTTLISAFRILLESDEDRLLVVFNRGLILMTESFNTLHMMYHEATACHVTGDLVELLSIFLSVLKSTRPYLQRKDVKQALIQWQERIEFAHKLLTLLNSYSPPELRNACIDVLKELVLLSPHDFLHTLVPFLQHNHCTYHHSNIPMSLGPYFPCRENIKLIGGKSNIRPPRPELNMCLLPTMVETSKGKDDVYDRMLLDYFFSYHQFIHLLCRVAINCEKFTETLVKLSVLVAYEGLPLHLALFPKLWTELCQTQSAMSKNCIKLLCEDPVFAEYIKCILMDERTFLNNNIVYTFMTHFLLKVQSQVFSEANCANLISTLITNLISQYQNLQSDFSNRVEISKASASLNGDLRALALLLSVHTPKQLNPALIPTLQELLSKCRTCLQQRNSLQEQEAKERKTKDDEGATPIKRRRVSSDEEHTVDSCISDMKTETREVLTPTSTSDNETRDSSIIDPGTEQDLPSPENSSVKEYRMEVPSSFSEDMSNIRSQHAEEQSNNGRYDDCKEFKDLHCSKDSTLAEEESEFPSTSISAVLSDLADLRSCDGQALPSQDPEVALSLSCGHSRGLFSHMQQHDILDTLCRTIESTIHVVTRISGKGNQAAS

O=C(CCl)Nc1nnc(CC(F)(F)F)o1
inactive: USP34 0.146 | USP36 -0.182 | USP38 -0.0633 | USP39 0.00671 | USP4 -0.0637
